Screen size: about 420,000 compounds; about 50,000 (12%) were called active. Inconclusive results (about 26%) are left out. The call rests on the fitted dose curve; in most records, active means well fitted inhibition curve with a large enough effect; inconclusive means small, poorly fitted or top-dose-only effect; inactive means flat fitted curve, though single readings scatter. The entries come from a sample that favours actives as a whole.
Experiment: qHTS for Inhibitors of human tyrosyl-DNA phosphodiesterase 1 (TDP1): qHTS in cells in presence of CPT; further: nearly all actives have a fitted effect of over 55% in size
Conditions: chicken DT40 Tdp1-/-;hTDP1 cells + 20 nM CPT, ATP luminescence, 48 h; series mostly up to 46.2 µM; activity change, negative = growth inhibition: at the top concentration
Outline: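 Chicken DT40 Tdp1-/- cells complemented with human TDP1, 400 cells/well, exposed to compounds plus 20 nM camptothecin for at least 48 h at 37 C; viability read as ATP content by CellTiter-Glo luminescence.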
On the % scale 0 is the no-effect control and ±100 the full control effect; potency means the concentration at half of the fitted maximal effect.

SMILES	activity change, negative = growth inhibition	Potency
COC(=O)c1scc(S(=O)(=O)C(C)(C)C)c1-n1cccc1	-11.3% (inactive)	–
Cc1ccc(NC(=O)C2CC2c2ccccc2)cc1 (stereo not given)	-15.6% (inactive)	–
O=C(CN1CCN(c2ccccc2)CC1)Nc1ccc(F)cc1	4.73% (inactive)	–
Cc1ccc(NS(=O)(=O)c2c(C)[nH]c(C)c2C(=O)N2CCCCC2)c(C)c1	-27% (inactive)	–
CCCCOc1ccc(CN2C(=O)C(=O)c3cc(Br)cc(C)c32)cc1OC	–	0.82 µM (active)
O=C(NCc1ccco1)c1cccn2c(=O)c3c4c(sc3nc12)CCCC4	–	9.2 µM (active)
CCOC(=O)c1c(-c2ccccc2)oc2cc(Br)c(O)cc12	-23% (inactive)	–
Cc1nn2c3cc(N4CCOCC4)ccc3nc2c2ccccc12	-24.1% (inactive)	–
Cc1cc(Nc2ccc(C)c(C)c2)n2ncnc2n1	-9.95% (inactive)	–
CCCCn1c(N)c(N(CCC(C)C)C(=O)COC(=O)c2cccnc2OCC)c(=O)[nH]c1=O	-10.1% (inactive)	–
Cc1cccc(N2CCN(C(c3ccccc3)c3nnnn3CC3CCCO3)CC2)c1C (stereo not given)	–	20.6 µM (active)
CCOC(=O)c1c(NC(=O)COC(=O)c2ccc(S(=O)(=O)C(F)F)cc2)sc(C(=O)N(C)C)c1C	-14.4% (inactive)	–
CSc1ccc(NC(=O)/C=C/C(=O)O)cc1	13.8% (inactive)	–
O=C(Nc1cc2c3c(c1)CC(=O)N3CCC2)c1ccccc1F	12% (inactive)	–
COc1ccc(CNC(=O)C2CCN(S(=O)(=O)c3ccc(SC)cc3)CC2)cc1	-19.3% (inactive)	–
CCSc1ncc(Cl)c(C(=O)Nc2c(C(=O)c3ccccc3)oc3ccccc23)n1	0.0067% (inactive)	–
CCOc1ccc(Nc2nc(Cl)nc(N3CCN(c4ccc(OC)cc4)CC3)n2)cc1	–	18.4 µM (active)
O=C(NC(c1ccc(-c2ccccc2)cc1)c1cnccn1)C1CCN(CCOc2ccc(Cl)cc2Cl)CC1 (stereo not given)	–	16.4 µM (active)
Cc1ncn(C23CC4CC(CC(O)(C4)C2)C3)n1	2.94% (inactive)	–
Cc1ccccc1NC(=S)Nc1cccc([N+](=O)[O-])c1	-26% (inactive)	–
O=S(=O)(Nc1ccccc1Br)c1cccs1	9.21% (inactive)	–
CCCCN1CC(c2nc3ccccc3n2CCCCOc2ccc(C)cc2C)CC1=O (stereo not given)	–	7.31 µM (active)
CCOc1ccc(Cn2nnc(C(=O)NCc3ccccc3)c2N)cc1	25% (inactive)	–
CCc1ccccc1NC(=O)NCCN1CCCCC1	-12.2% (inactive)	–
CC(=O)Nc1ccc(S(=O)(=O)N2CCC(C(=O)NC3CC3)CC2)cc1	2.36% (inactive)	–

SMILES	activity change, negative = growth inhibition	Potency
Cn1nccc1NC(=O)Nc1ccc(OC(F)(F)F)cc1	-27.1% (inactive)	–
COc1ccc(-c2nnc(NC(=O)CS(=O)(=O)c3ccc(Cl)cc3)o2)c(OC)c1	-27.9% (inactive)	–
CN1CCN(Cc2c(C(=O)N3CCc4ccccc4C3)nc3ccc(Cl)cn23)CC1	-25.8% (inactive)	–
O=C(CNC(=O)c1ccccc1)Oc1ccc([N+](=O)[O-])cc1	-9.37% (inactive)	–
COc1cccc(-c2nc3nc(C)cc(C)n3c2NC2CCCCC2)c1	–	18.4 µM (active)
COc1ccc(CCn2cc3c(c2-c2ccc(Br)cc2)c(=O)n(C)c(=O)n3C)cc1OC	–	23.1 µM (active)
O=c1[nH]c(CN2CCOCC2)nc2cc(Cl)ccc12	-0.49% (inactive)	–
CC1CCc2c(c3ccccc3[nH]c2=O)O1 (stereo not given)	1.58% (inactive)	–
COc1ccc(OCCCn2c(C)nc3cc(C)c(C)cc32)cc1	–	11.6 µM (active)
CC(=O)Nc1ccc(S(=O)(=O)NNC(=O)CCc2ccccc2)cc1	4.6% (inactive)	–
Oc1cccc(/C=N/Nc2ccc(Cl)nn2)c1O	–	0.092 µM (active)
O=C(CN(C(=O)c1csnn1)c1ccc(Br)cc1)NC1CCCC1	3.35% (inactive)	–
CC1(C)O[C@@H]2CC3C4C[C@H](F)C5=CC(=O)C=CC5(C)C4C(O)CC3(C)[C@]2(C(=O)CO)O1 (stereo not given in full)	-14.3% (inactive)	–
Cc1nc2ccc(NC(=S)N3CCC(C)CC3)cc2nc1C	1.6% (inactive)	–
COc1ccc(S(=O)(=O)NC(C)C)cc1C(=O)NC1CCCCC1	7.46% (inactive)	–
C=CCN1C(=O)C(O)(CC(=O)c2ccc(Cl)cc2)c2ccccc21 (stereo not given)	–	18.4 µM (active)
CC(=O)c1ccccc1NC(=O)COC(=O)C1COc2ccccc2O1 (stereo not given)	0.997% (inactive)	–
CC(=O)Nc1ccc(NC(=O)CSc2ncnc3c2cnn3Cc2ccccc2)cc1	3.41% (inactive)	–
C[C@]12CCC(=O)C=C1C=CC1C2CC[C@@]2(C)C1CC[C@@]21CCC(=O)O1 (stereo not given in full)	–	20.6 µM (active)
CCOc1ccc(N2C(=O)CSC2=NC#N)cc1	0.495% (inactive)	–
CCCCNC(=O)c1nc(C2CCN(S(=O)(=O)c3ccc(F)c(F)c3)CC2)oc1-c1cccc(C(F)(F)F)c1	1.62% (inactive)	–
Cc1ccc(S(=O)(=O)NC[C@H]2O[C@@H](n3cnc4c(N)ncnc43)[C@H](O)[C@@H]2O)s1	0.238% (inactive)	–
COc1ccc(CCN2CC(C(=O)NCCN3CCNC3=O)CCC2=O)cc1 (stereo not given)	2.06% (inactive)	–
O=S(=O)(c1ccccc1)c1nc(-c2ccccc2)oc1NCCCN1CCOCC1	0.659% (inactive)	–
COc1ccccc1C(=O)NNC(=O)CCN1C(=O)/C(=C\c2ccccc2)SC1=S	1.22% (inactive)	–

SMILES	activity change, negative = growth inhibition	Potency
Cc1cc(C(=O)COc2ccccc2Cl)c(C)n1C1CC1	–	13 µM (active)
Cc1ccc(NC(=O)NC(=O)c2ccccc2)cc1F	-13.6% (inactive)	–
CCOc1ccc(-c2cc3nc(C4CCN(C(=O)OC(C)(C)C)CC4)c(C(=O)Nc4ccc(C(=O)OC)cc4)cn3n2)cc1	-25.1% (inactive)	–
COc1cccc(CNc2nccn(-c3ccc(OC)c(OC)c3)c2=O)c1	1.62% (inactive)	–
CSCCC(NC(=O)c1ccc(Cl)cc1Cl)C(=O)NNC(=O)c1csc(N2CCOCC2)n1 (stereo not given)	4.89% (inactive)	–
CC(=O)[C@@]12O[C@@H]1C[C@H]1[C@@H]3CC[C@H]4C[C@@H](O)CC[C@]4(C)[C@H]3CC[C@@]12C	-12.2% (inactive)	–
COC(=O)c1cc(-c2cccs2)nc2ccccc12	1.15% (inactive)	–
O=C(Nc1ccccc1Cl)N1CCC(CN2CCCCC2)CC1	-22.8% (inactive)	–
Cc1cc2nc3n(c2cc1C)CC1CC(C(=O)NCCC(C)C)N(C)C31 (stereo not given)	1.75% (inactive)	–
CC(C)(C)c1ccc(C(=O)C[n+]2cccc3cc(Cl)ccc32)cc1	–	5.01 µM (active)
O=C(Cc1ccc(S(=O)(=O)N2CCOCC2)s1)NCCOc1ccccc1F	-23.9% (inactive)	–
CCCCN(CC)C(=S)Nc1ccc2nc3n(c(=O)c2c1)CCCCC3	-21.8% (inactive)	–
Cc1ccccc1-n1c(SCC(=O)Nc2cccc3ccccc23)nc(O)cc1=O	-1.44% (inactive)	–
Cc1ccc(NC(=O)COc2ccc(/C=N\NC(=O)c3cccnc3)cc2)cc1C	-5.23% (inactive)	–
COCCCn1c(SCC(=O)Nc2oc(C)c3c(C)n[nH]c(=O)c23)nc2sc3c(c2c1=O)CCC3	-19.5% (inactive)	–
CCn1nc(C(=O)NNS(=O)(=O)c2cc(/C=C/C(=O)O)cc(OC)c2OC)c2ccccc2c1=O	4.44% (inactive)	–
CCCCOc1ccc(NC(=O)[C@@H]2CCCN2C(=O)C2CCN(S(=O)(=O)c3ccc(C)cc3)CC2)cc1	13.9% (inactive)	–
Cc1ccc(-n2cc(CN(C)Cc3nccn3C)c(-c3cccc(C)c3)n2)cc1	–	20.6 µM (active)
Cc1cccc(-c2cnc(C(O)c3ccc4ccccc4c3)[nH]2)c1 (stereo not given)	–	20.6 µM (active)
CCCCCn1c(CCCNC(=O)c2ccccc2OC)nc2ccccc21	–	20.6 µM (active)
CSC1=N/C(=C\C=C\c2cccs2)C(=O)S1	–	14.6 µM (active)
CCOc1ccccc1C(=O)NCC(c1ccc(N(C)C)cc1)N1CCCC1 (stereo not given)	–	20.6 µM (active)
Cc1ccc(C)c(N2CCN(Cc3nnc(-c4ccccc4)o3)CC2)c1	-20.2% (inactive)	–
COc1ccc(S(=O)(=O)N2CCN(C(=O)NC3CCCCC3)CC2)cc1	2.96% (inactive)	–
O=c1[nH]cnc(O)c1C(c1ccc(F)cc1)c1c(O)nc[nH]c1=O	6.39% (inactive)	–

SMILES	activity change, negative = growth inhibition	Potency
CCCC(C(=O)NC1CCCC1)N(C(=O)Cn1nnc(-c2ccc(C)o2)n1)c1cccc(O)c1 (stereo not given)	7.3% (inactive)	–
CCCCCn1nnnc1-c1nc2cc3ccccc3cc2[nH]c1=O	–	4.11 µM (active)
CCCOc1ccc(C(=O)NCCc2ccccc2)cc1	-25.3% (inactive)	–
CC1CCN(S(=O)(=O)c2ccc3c(c2)n(C)c(=O)n3C)CC1	0.293% (inactive)	–
COc1ccc(C2(C)NC(=O)N(CC(=O)c3ccc4c(c3)OCO4)C2=O)cc1 (stereo not given)	-16.2% (inactive)	–
CC(=O)N1c2ccc(S(=O)(=O)N(C)CC(=O)N(C)Cc3ccccc3)cc2CC1C (stereo not given)	-18.2% (inactive)	–
O=C(Nc1ccc(N2CCN(C(=O)C3CC3)CC2)cc1)c1cccs1	2.26% (inactive)	–
CC(O)c1ccc(OCCN(C)c2ccccn2)cc1 (stereo not given)	4.7% (inactive)	–
C=CCC(C(=O)c1ccccc1)[N+](C)(C)CC=C (stereo not given)	1.64% (inactive)	–
c1ccc(-n2nnnc2-c2cccnc2)cc1	-7.87% (inactive)	–
Cc1ccc(N(NC(=O)C(C)(C)O)C(=O)c2ccccc2)cc1C	-9.93% (inactive)	–
Cc1ccc(S(=O)(=O)n2cnc3ccccc32)c(C)c1	-14% (inactive)	–
CCc1ccc(NC(=O)CN2CCC(C(=O)c3ccc(OC)cc3)CC2)cc1	–	5.8 µM (active)
N/C(=N\OC(=O)Nc1ccc(Cl)c(Cl)c1)c1ncc(C(F)(F)F)cc1Cl	-26.8% (inactive)	–
CN(CC(=O)NCCN1CCOCC1)S(=O)(=O)c1ccc(F)cc1	-5.45% (inactive)	–
C#CCOc1ccc(/C=C2/C(=O)NN(c3ccccc3)C2=O)cc1OC	-2.2% (inactive)	–
Cc1cccc2cc(CN(Cc3nnnn3Cc3ccccc3)C3CCCC3)c(=O)[nH]c12	–	20.6 µM (active)
CCN(CC)CCNC(=O)CN1N=C(c2ccc(OC)cc2)CCC1=O	6.9% (inactive)	–
CCC(=O)N1CCc2cc(Br)c(S(=O)(=O)NCCN3CCCCC3CC)cc21 (stereo not given)	-4.35% (inactive)	–
N#CCC(=O)N/N=C/c1ccc(SCC(=O)Nc2ccccc2)o1	-23.9% (inactive)	–
CCCc1ccc(OCC(O)CN2CCN(CCO)CC2)cc1 (stereo not given)	6.86% (inactive)	–
Cc1csc(SCC(=O)Nc2ccc(C)c(S(=O)(=O)N(C)C)c2)n1	-44.9% (inactive)	–
COc1ccc(CCNS(=O)(=O)c2ccc(Cl)s2)cc1OC	-20.2% (inactive)	–
COc1ccc(NC(=O)CN(C)CC(=O)Nc2cccc(C(F)(F)F)c2)cc1	-4% (inactive)	–
CC(=O)c1cnc(SCCN2C(=O)c3ccccc3C2=O)nc1C	-0.72% (inactive)	–

— PubChem BioAssay AID686979 (National Center for Advancing Translational Sciences (NCATS), 2013)
